# Results filed as inconclusive are left out. Entries that show only a call come without a potency. Active and inactive are the calls of the source. Calls come from the whole dose curve.
# Target: Estrogen receptor (Homo sapiens) (UniProt P03372)
# Assay: qHTS assay for small molecule agonists of estrogen receptor alpha signaling (AID 588514); note: nearly all actives have a fitted effect of over 70% in size
# Details: ER-alpha-UAS-bla HEK293, beta-lactamase ratio, 18 h; series mostly up to 76.8 µM
# Text: NIH Chemical Genomics Center [NCGC]
# U.S. Environmental Protection Agency [EPA]
# National Institutes of Environmental Health Sciences [NIEHS]
# National Toxicology Program [NTP]
# Estrogen receptor alpha (ER-alpha) is an important member of nuclear hormone receptors. ER-alpha plays important role in breast cancer as well as in other women's health issues. The majority of breast cancers is estrogen receptor (ER) positive and depends on estrogen for growth. There is also growing concern for some of environmental chemicals which may contribute the increasing the incidence of breast cancer. Therefore, it is important to understand the effect of environmental chemicals in ER-alpha signaling pathway.
# NCGC Assay Protocol Summary
# Using a beta-lactamase reporter-gene under control of the ER response element, a cell-based assay [ER-alpha-UAS-bla GripTiteTM cell-Based Assay from Invitrogen] was used to measure ER-alpha signaling pathway in agonist mode. ER-alpha-UAS-bla-GripTite HEK 293 cells were used with assay medium containing 2% charcoal/dextran treated FBS, 0.1 mM NEAA and 1 mM sodium pyruvate. Cells were cultured in this assay medium overnight in the flasks before the assay. The assay was performed in clear bottom black Greiner 1536-well plates. 17-beta-estradiol was used as a positive control in the screen. Library compounds were measured for their ability to either stimulate the reporter gene activity. Compounds were screened in a titration series in 1536-well format. […] Data was normalized relative to 17-beta-estradiol control (20 nM, 100%), and DMSO only wells (basal, 0%). Concentration-response titration points for each compound were fitted to the Hill equation yielding concentrations of half-maximal stimulation (EC50) and maximal response (efficacy) values.
# qHTS protocol for ER-alpha beta-lactamase assay in agonist mode
# [Step] [Parameter] [Value] [Description]
# 1. Reagent; 6 uL; 5000 cells/well
# 2. Incubation; 37 C for 4 hrs
# 4. Controls (17-beta-estradiol); 23 nL
# - Dose response, start 1uM, 1:3 dilutions with duplicates
# - Two columns with 20 and 0.5 nM (final) concentration.
# 5. Incubation; 37 C for 18 hrs
# 6. Detection reagent; 1 uL of CCF4-dye
# 7. Incubation; RT for 2 hrs
# 8. Detection; Fluorescence; Envision plate reader or Acumen plate reader
# Chain of Estrogen receptor (Homo sapiens) (P03372 whole entry, looked up): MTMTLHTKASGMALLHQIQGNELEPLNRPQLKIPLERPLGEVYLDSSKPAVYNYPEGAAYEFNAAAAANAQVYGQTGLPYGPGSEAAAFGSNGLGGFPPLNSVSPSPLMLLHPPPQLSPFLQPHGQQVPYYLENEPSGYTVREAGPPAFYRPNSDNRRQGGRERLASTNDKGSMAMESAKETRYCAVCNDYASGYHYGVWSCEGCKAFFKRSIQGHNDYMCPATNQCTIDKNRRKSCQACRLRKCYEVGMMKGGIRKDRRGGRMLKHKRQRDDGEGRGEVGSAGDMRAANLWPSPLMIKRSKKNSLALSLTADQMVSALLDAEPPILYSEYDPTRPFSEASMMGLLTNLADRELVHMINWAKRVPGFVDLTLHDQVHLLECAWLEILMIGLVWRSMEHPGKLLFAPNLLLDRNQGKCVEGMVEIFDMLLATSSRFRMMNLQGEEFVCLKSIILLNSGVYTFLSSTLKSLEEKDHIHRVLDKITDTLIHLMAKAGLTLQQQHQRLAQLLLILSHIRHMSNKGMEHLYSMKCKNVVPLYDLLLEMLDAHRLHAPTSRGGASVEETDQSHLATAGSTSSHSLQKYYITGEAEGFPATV
row,SMILES,Potency
1,N#CN=C1SCCN1Cc1ccc(Cl)nc1,inactive
2,O=C(O)C(F)(F)C(F)(F)C(F)(F)C(F)(F)C(F)(F)C(F)(F)C(F)(F)C(F)(F)C(F)(F)F,inactive
3,COc1nc(C)nc(NC(=O)NS(=O)(=O)c2ccccc2CCC(F)(F)F)n1,inactive
4,FC(F)(F)c1ccc(Cl)cc1,inactive
5,CC1(C)CCC(Cc2ccc(Cl)cc2)C1(O)Cn1cncn1 (stereo not given),inactive
6,CCSC(=O)N(CC)C1CCCCC1,inactive
7,CCOP(=S)(OCC)Oc1ccc(S(C)=O)cc1 (stereo not given),inactive
8,CCOP(=O)(NC(C)C)Oc1ccc(S(C)=O)c(C)c1 (stereo not given),inactive
9,CCC(C)Nc1c([N+](=O)[O-])cc(C(C)(C)C)cc1[N+](=O)[O-] (stereo not given),inactive
10,CNC(=O)Oc1cc(C)c(SC)c(C)c1,25.1 µM (active)
11,CCNc1nc(Cl)nc(NC(C)(C)C)n1,inactive
12,c1cc2c3c(cccc3c1)CC2,inactive
13,CCCCC(O)(Cn1cncn1)c1ccc(Cl)cc1Cl (stereo not given),inactive
14,Cc1[nH]c(=O)n(C(C)(C)C)c(=O)c1Cl,inactive
15,CSC(=O)c1c(C(F)F)nc(C(F)(F)F)c(C(=O)SC)c1CC(C)C,inactive
16,CCN(CC)C(=O)C(C)Oc1cccc2ccccc12 (stereo not given),inactive
17,O=C(Nc1ccccc1)Nc1ccnc(Cl)c1,inactive
18,CCOC(=O)C(Cl)Cc1cc(-n2nc(C)n(C(F)F)c2=O)c(F)cc1Cl (stereo not given),inactive
19,O=[As](O)(O)O,inactive
20,O=C1NCCN1Cc1ccc(Cl)nc1,inactive

row,SMILES,Potency
1,COC(=O)NS(=O)(=O)c1ccc(N)cc1,inactive
2,CCC[CH2][Sn]([Cl])([CH2]CCC)[CH2]CCC,inactive
3,CC(Oc1cc(Cl)c(Cl)cc1Cl)C(=O)O (stereo not given),inactive
4,CC(C)C1(C)N=C(c2ncccc2C(=O)O)NC1=O (stereo not given),inactive
5,CCOP(=S)(OCC)Oc1ncn(-c2ccccc2)n1,inactive
6,CCOP(=S)(OCC)SCCl,inactive
7,COC(=O)c1ccccc1S(=O)(=O)NC(=O)N(C)c1nc(C)nc(OC)n1,inactive
8,CC(C)(C)C(=O)[C@@H](Oc1ccc(Cl)cc1)n1cncn1,inactive
9,COCC(=O)N(c1c(C)cccc1C)[C@H](C)C(=O)OC,inactive
10,COCc1cnc(C2=NC(C)(C(C)C)C(=O)N2)c(C(=O)O)c1 (stereo not given),inactive
11,CC(C)=CC1C(C(=O)OCc2coc(Cc3ccccc3)c2)C1(C)C (stereo not given),inactive
12,C=CC(=O)NCO,inactive
13,CC(C)(C#N)N=NC(C)(C)C#N,inactive
14,COP(=S)(OC)Oc1ccc([N+](=O)[O-])c(C)c1,inactive
15,CN(C)c1ccc(N=O)cc1,inactive
16,CCOP(=O)(OCC)SCCSCC,inactive
17,CC(C)(C)N(NC(=O)c1ccc(Cl)cc1)C(=O)c1ccccc1,inactive
18,CCC(C)n1c(=O)[nH]c(C)c(Br)c1=O (stereo not given),inactive
19,CCCCOC(=O)[C@@H](C)Oc1ccc(Oc2ccc(C#N)cc2F)cc1,inactive
20,C=CC(=O)OCCCCCC(C)C,inactive

# Reference: PubChem BioAssay (NCATS)
